Bioassay records deposited in PubChem BioAssay by National Center for Advancing Translational Sciences (NCATS).
A selection: hits, their analogues and other compounds. The true share with any hit is near 6.9%.
KB-3-1 cytotox: kills parental KB-3-1 adenocarcinoma cells; KB-3-1 viability, CellTiter-Glo ATP luminescence, 72 h; Potency, µM (series often up to 46.1 µM), actives largely listed as cytotoxic; actives 1.4% (n = 400,000); AID 1347075; note: potency is the fitted concentration of half-maximal effect; % is set by controls: 0 for no effect and ±100 for the full control effect; nearly all actives have a fitted effect of over 60% in size
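Luminescent ATP read-out (CellTiter-Glo) measures survival of drug-naive KB-3-1 cells after 72 h compound exposure at 37 °C. Titration series was screened from lowest to highest concentration, with DMSO vehicle plates as background controls.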
MCF10A rereplic: inducers of DNA re-replication in MCF 10A breast cells; MCF 10A DNA re-replication, Hoechst nuclear intensity, 48 h; Potency, µM (doses to about 46.1 µM), for inactives: top-dose activity, positive = re-replication, actives largely listed as activators; actives 2.9% (n = 350,000); note: potency is the fitted concentration of half-maximal effect; % of control where 0% means no effect; nearly all actives have a fitted effect of over 50% in size
KB-V1 cytotox: KB-V1 MDR subline cytotoxicity. KB-V1 MDR cells viability, CellTiter-Glo, 72 h. actives 3.4% (n = 400,000). AID 1347076. Potency, µM (top dose mostly 46.1 µM), most hits filed as cytotoxic; note: potency is the fitted concentration of half-maximal effect; % is set by controls: 0 for no effect and ±100 for the full control effect; nearly all actives have a fitted effect of over 60% in size
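KB-V1, DMEM (no phenol red) + 10% FBS; cpd pin-transferred, titration series; 72 h, 37 degrees C; CellTiter-Glo, luminescence. Data normalized, curve-fit.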
SW480 rerep: induces DNA re-replication in SW480 colon adenocarcinoma cells | SW480 DNA re-replication, Hoechst DNA content imaging, 48 h | Potency, µM (series often up to 46.1 µM), for inactives: at the highest dose re-replication activation, actives largely listed as activators | actives 1.8% (n = 340,000); note: potency is the fitted concentration of half-maximal effect; % of control where 0% means no effect; nearly all actives have a fitted effect of over 55% in size
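Treated cells incubate 48 hr (37 C, 5% CO2), are stained 40 min with Hoechst, and nuclear fluorescence is enumerated; a rise in nuclei with high DNA signal marks re-replication.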
S-ASM inh: human S-ASM enzyme inhibition; P17405; placental ASM, HMU-PC fluorogenic substrate, 60 min; Potency, µM (series often up to 57.5 µM), for inactives: at the top dose activity change, negative = inhibition, actives largely listed as inhibitors; actives 0.006% (n = 340,000); AID 504937; note: potency is the fitted concentration of half-maximal effect
Target sequence (P17405 47-631 limits assumed): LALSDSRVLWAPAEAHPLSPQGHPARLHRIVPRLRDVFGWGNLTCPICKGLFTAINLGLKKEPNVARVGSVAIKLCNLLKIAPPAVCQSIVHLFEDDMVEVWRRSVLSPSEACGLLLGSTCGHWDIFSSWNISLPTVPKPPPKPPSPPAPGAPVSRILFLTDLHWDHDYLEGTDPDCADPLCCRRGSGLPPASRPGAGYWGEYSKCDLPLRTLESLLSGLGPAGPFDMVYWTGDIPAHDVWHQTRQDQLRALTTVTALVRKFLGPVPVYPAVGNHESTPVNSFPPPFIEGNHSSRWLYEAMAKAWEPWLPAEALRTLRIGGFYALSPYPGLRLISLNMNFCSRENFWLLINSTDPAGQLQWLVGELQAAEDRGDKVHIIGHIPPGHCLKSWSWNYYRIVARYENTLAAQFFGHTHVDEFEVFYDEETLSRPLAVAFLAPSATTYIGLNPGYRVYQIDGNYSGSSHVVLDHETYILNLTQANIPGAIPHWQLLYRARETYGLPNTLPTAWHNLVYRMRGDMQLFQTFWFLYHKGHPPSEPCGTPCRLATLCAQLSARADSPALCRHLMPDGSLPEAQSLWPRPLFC
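Fluorescence read-out (Ex 386 nm, Em 447 nm) after stopping the reaction at pH 10. Enzyme: ASM from human placenta; substrate HMU-PC0, 9 uM final; 60 min, 37 °C. Compound preincubation 10 min, ambient temperature.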
Giardia kill: Giardia lamblia killing. Giardia lamblia trophozoite viability. activity change, % at 7.66 µM, hits read low. actives 0.15% (n = 340,000). AID 540267; in the data active = activity change below about -80%; inconclusive = between about -30% and that limit;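 note: parasites exposed to compound for two days anaerobically before the ATP read; % is set by controls: 0 for no effect and ±100 for the full control effect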
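Trophozoite viability was measured as ATP-dependent luminescence, read 15-30 min after reagent addition. Before that, parasites at 100 cells/well were exposed to compounds for 48 h, anaerobically, at 37 deg C.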
An asterisk follows results filed as active; i = inactive; ? = inconclusive; nt = not tested or not shown; ! = a repeat was not active; [ ] = dose if it differs, or a comment. Unless noted, calls come from the whole dose curve; as a rule, active = well fitted curve in the direction sought with a large enough effect; inconclusive = small, poorly fitted or top-dose-only effect, or another doubt; inactive = no such curve, though single readings can be large; an effect the other way counts as inactive or inconclusive.

SMILES | KB-3-1 cytotox | MCF10A rereplic | KB-V1 cytotox | SW480 rerep | S-ASM inh | Giardia kill
Cc1c(C(=O)N2CCN(c3ccccc3)CC2)sc2ncnc(N3CCN(c4ccccn4)CC3)c12 | i | 1.1% | ? | 1.2% | -3.7% | -3.7
O=[N+]([O-])c1cccc(-c2nnc(-c3ccccc3)o2)c1 | i | ? | i | -3.8% | -1.0% | ?
COc1cccc(/C=N/Nc2nc(Nc3ccc([N+](=O)[O-])cc3)nc(N3CCCC3)n2)c1O | 16.4µM* | 5.8% | ? | 5.8µM* | -11.6% | 4.0
CC(C)Oc1ccc(C(=O)Nc2nnc(SCC(=O)N3CCOCC3)s2)cc1 | i | -3.6% | i | -1.9% | -9.9% | -95.4*
Cc1ccc(C)c(Cn2nnc(C(=O)NCc3ccc(Cl)cc3Cl)c2N)c1 | i | nt | i | nt | nt | nt
COc1cccc(C(=O)N(Cc2ccccc2)Cc2cc3cc4c(cc3[nH]c2=O)OCCO4)c1 | i | 25.1% | i | -0.9% | 13.9% | 8.6
O=C(O)CC(O)CC(O)/C=C/c1c(C2CC2)nc2ccccc2c1-c1ccc(F)cc1 (configuration not stated) | nt | 17.4% | nt | ? | nt | nt
Cc1c(C(=O)N2CCC(C)CC2)sc2ncnc(N3CCN(c4ccccc4)CC3)c12 | i | 7.8% | 4.61µM* | -6.1% | -1.8% | -1.4
COc1cccc(NC(=O)Cn2c(=O)n(Cc3ccc(C(=O)NCc4ccc(C)cc4)cc3)c(=O)c3ccccc32)c1 | i | nt | i | nt | nt | nt
COc1cccc(CNC(=O)CCCCCn2c(=O)[nH]c3cc(OC)c(OC)cc3c2=O)c1 | i | nt | i | nt | nt | nt
Cc1occc1C(=O)N1CCN(C(c2ccccc2)c2ccccc2)CC1 | ? | ? | i | 4.6% | -1.6% | 4.8
CCc1nc(N)nc(N)c1-c1ccc(Cl)c([N+](=O)[O-])c1 | 0.651µM* | 14.9% | i | -4.2% | -1.4% | 29.7
COc1ccc(/C=C2\CCC(C3CCCC3)C2=O)cc1Cn1cccn1 (configuration not stated) | i | 54.0% | 23.1µM* | 28.5% | ? | 0.3
Cc1cc2ccccn2c1C(C[N+](=O)[O-])c1ccc(N(C)C)cc1 (configuration not stated) | i | 0.3% | i | 25.3% | 9.5% | -19.9
CC(=O)c1c(C)oc2ccc(N(C(=O)c3ccncc3)S(=O)(=O)c3ccccc3)cc12 | i | 3.3% | ? | -0.7% | -1.9% | -3.7
CCCC(C)C(=O)Nc1nc(C)c(-c2csc(Nc3ccc(Cl)cc3)n2)s1 (configuration not stated) | 8.2µM* | 0.2% | i | ? | 1.7% | 9.2
O=C(c1ccccc1)N1CCCC(c2nc3c(nnn3Cc3ccc(F)cc3F)c(=O)[nH]2)C1 (configuration not stated) | i | nt | i | nt | nt | nt
COc1ccc(OC)c(NC(=O)CC(=O)Nc2ccc3nc4n(c(=O)c3c2)CCCCC4)c1 | i | nt | i | nt | nt | nt
O=C(/C=C/c1ccccc1)Nc1cccc(S(=O)(=O)Nc2ccccc2F)c1 | i | ? | 9.2µM*! | 10.5% | -12.2% | -2.4
O=C(NCC(c1cccs1)N1CCOCC1)c1ccccc1NS(=O)(=O)c1ccc(Cl)cc1 (configuration not stated) | ? | ? | 11.6µM* | 0.0% | -2.0% | -7.2
COc1ccc([C@H]2[C@H](C(=O)OC(C)(C)C)N3N=Cc4ccccc4C3C23C(=O)c2ccccc2C3=O)c(OC)c1 (some centres not stated) | ? | 7.3% | ? | ? | -1.8% | 15.6
O=C(CN1CCCC1)N1CCCc2c1c(=O)oc1ccc(OCc3ccccc3)cc21 | i | 5.2% | 18.4µM* | ? | 3.4% | -0.1
Cc1ccc(NC(=O)/C=C/c2ccco2)cc1F | ? | nt | i | nt | nt | nt
COc1ccc(-c2sc3cc(OC)c(OC)cc3c2C#CCO)cc1 | i | 6.8% | i | 3.26µM* | -1.2% | -15.3
CC1=C(C(=O)OCc2ccccc2)C(c2cccc([N+](=O)[O-])c2)NC(=O)N1C (configuration not stated) | i | 0.82µM* | ? | -59.2% | -1.7% | 6.3
SMILES | KB-3-1 cytotox | MCF10A rereplic | KB-V1 cytotox | SW480 rerep | S-ASM inh | Giardia kill
Cn1cc(C(=O)N/N=C/c2ccc(Br)c([N+](=O)[O-])c2)c2ccccc21 | 16.4µM* | -9.9% | i | ? | 0.4% | 4.8
CCc1ccc(C(=O)/C=C/c2cnn(C)c2C)s1 | ? | -1.2% | i | -8.6% | 84.8% | -3.2
Cc1ccc(NC2=C/C(=N/S(=O)(=O)c3cccs3)c3ccccc3C2=O)cc1 | 2.31µM* | 8.2µM* | ? | ? | -5.0% | -24.1
O=C(c1cc(-c2cccc(O)c2)on1)N1CCN(C(c2ccccc2)c2ccccc2)CC1 | 18.4µM* | 6.51µM* | ? | 18.0% | -28.2% | 12.9
CCN1CCCC1CNC(=O)c1cc2c(-c3cccc(OC)c3)nn(C)c2s1 (configuration not stated) | i | 12.6% | i | 6.7% | -4.0% | 45.0
CCSc1nsc(NC(=O)Nc2ccccc2Cl)n1 | ? | ? | ? | 18.5% | -16.1% | -19.2
